Compound activity as filed in PubChem BioAssay.
A selection: hits, their analogues and other compounds. The true share with any hit is near 3%.
ALOX15B inhib: inhibitors of human 15-lipoxygenase 2 (ALOX15B); 110,000 tested, 0.56% active; purified 15hLO-2, xylenol orange hydroperoxide absorbance; Potency, µM (series often up to 57.1 µM), without a hit: at the highest dose activity change, negative = inhibition, usual class: inhibitors; AID 881; also: % is scaled to controls: 0 for no effect and ±100 for the full control effect; nearly all actives have a fitted effect of over 60% in size
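Screening format was qHTS against 50 nM purified 15hLO-2 in Hepes pH 7.5 with detergent. Activity follows hydroperoxide formation from 45 uM arachidonic acid, measured as 573:405 nm absorbance ratio of the ferric-xylenol orange complex.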
Caspase-7 inhib: caspase-7 (human) inhibition, allosteric or competitive; recombinant caspase-7, Ac-DEVD-AFC fluorescence rate; Potency, µM (top dose mostly 57.5 µM), inactives show top-dose activity change, negative = inhibition, actives largely listed as inhibitors; 75,000 tested, 0.02% active; AID 889; active = well fitted inhibition curve with a large enough effect in the main read-out, with a control signal flat, not every such curve was filed as active; inconclusive = small, poorly fitted or top-dose-only effect, or a change in a side signal; also: % of control where 0% means no effect
TSHR ag: agonists of human thyroid stimulating hormone receptor; 73,000 tested, 0.48% active; HEK293-CNG-TSHR cells (CNG channel as cAMP sensor), membrane potential dye, cAMP; AID 926; Potency, µM (top dose mostly 57.1 µM), for the others: top-dose activation, hits mostly activators; P16473; active = well fitted activation curve with a large enough effect in the main read-out, with a control signal flat, not every such curve was filed as active; inconclusive = small, poorly fitted or top-dose-only effect, or a change in a side signal; inactive = no such curve, though single readings can be large or run the other way; % of control where 0% means no effect;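 also: the control signal comes from parental cells without the receptor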
Target sequence (P16473 whole entry, looked up): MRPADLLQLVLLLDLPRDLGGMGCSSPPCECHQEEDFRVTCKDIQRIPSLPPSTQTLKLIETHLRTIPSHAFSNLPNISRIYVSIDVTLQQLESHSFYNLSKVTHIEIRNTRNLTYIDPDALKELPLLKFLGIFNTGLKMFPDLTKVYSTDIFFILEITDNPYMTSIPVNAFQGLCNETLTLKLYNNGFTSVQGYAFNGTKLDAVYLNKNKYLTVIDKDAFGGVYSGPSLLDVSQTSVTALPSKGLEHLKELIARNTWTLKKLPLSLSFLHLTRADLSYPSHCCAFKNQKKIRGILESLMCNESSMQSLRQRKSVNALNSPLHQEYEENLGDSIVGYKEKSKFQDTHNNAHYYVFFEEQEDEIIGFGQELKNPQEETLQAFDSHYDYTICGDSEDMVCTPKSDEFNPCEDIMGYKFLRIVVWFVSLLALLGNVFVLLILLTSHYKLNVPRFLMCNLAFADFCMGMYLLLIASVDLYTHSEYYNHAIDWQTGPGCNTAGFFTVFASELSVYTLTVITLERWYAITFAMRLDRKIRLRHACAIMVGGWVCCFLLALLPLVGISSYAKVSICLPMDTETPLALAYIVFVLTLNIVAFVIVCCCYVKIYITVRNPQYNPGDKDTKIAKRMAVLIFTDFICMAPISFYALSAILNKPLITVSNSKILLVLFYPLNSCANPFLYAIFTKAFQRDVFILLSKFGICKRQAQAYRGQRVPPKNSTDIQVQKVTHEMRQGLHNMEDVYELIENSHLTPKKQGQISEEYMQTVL
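HEK 293 cells stably expressing TSHR and a cAMP-gated CNG channel; parental CNG-only cells as counterscreen. Cells preloaded 60 min with membrane potential dye plus 100 uM RO 20-1724, then compound 30 min; fluorescence read at 590 nm.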
Caspase-1 inhib: allosteric or competitive inhibitors of human caspase-1; Potency, µM (highest dose often 57.5 µM), without a hit: at the highest dose activity change, negative = inhibition, hits mostly inhibitors; P29466; Caspase-1 enzyme, Ac-WEHD-AFC fluorogenic rate; 75,000 tested, 0.03% active; AID 900;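 also: plate controls were vehicle for no effect and no substrate for full effect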
HEK293 cAMP cs: raises cAMP in parental HEK293 cells, TSHR agonist counter-screen | parental HEK293 CNG cAMP sensor, membrane potential fluorescence | Potency, µM (series often up to 57.1 µM), without a hit: at the highest dose activation, usual class: activators | 73,000 tested, 2.5% active; also: % of control where 0% means no effect; nearly all actives have a fitted effect of over 55% in size
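Parental HEK 293 cells stably expressing a cAMP-gated CNG channel were loaded with membrane potential dye containing 100 uM RO 20-1724 for 60 min. Compound added for 30 min; depolarization read as fluorescence intensity at 590 nm.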
ALOX15 inhib: blocks human 15-lipoxygenase activity; P16050; purified 15hLO-1, xylenol orange hydroperoxide absorbance; Potency, µM (doses to about 57.1 µM), for inactives: top-dose activity change, negative = inhibition, usual class: inhibitors; 74,000 tested, 1.4% active; also: % is scaled to controls: 0 for no effect and ±100 for the full control effect; nearly all actives have a fitted effect of over 55% in size
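Purified human 15hLO-1 (40 nM) in 25 mM Hepes pH 7.5, 0.01% Triton X-100, preincubated 15 min RT with compound, then 50 uM arachidonic acid for 6 min. Hydroperoxide read by ferrous/xylenol orange, 30 min; 573/405 nm absorbance ratio gave progress.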
The depositor's hits bear a star; [ ] = remark or other dose. Unless noted, calls follow the shape of the dose curve; as a rule, active = well fitted curve in the direction sought with a large enough effect; inconclusive = small, poorly fitted or top-dose-only effect, or another doubt; inactive = no such curve, though single readings can be large; an effect the other way counts as inactive or inconclusive. Potency is read from the fitted curve at half-maximal effect.

`C[C@@H]1CC[C@@H]2C(=O)N3[C@@H](CC[C@@H](C)[C@@H]3c3ccc(-c4ccco4)cc3)C(=O)N2[C@H]1c1ccc(-c2ccco2)cc1` gave Caspase-7 inhib -3.7%[11.5 µM], TSHR ag 4.3%[11.4 µM], Caspase-1 inhib -0.8%[11.5 µM], HEK293 cAMP cs 9.2%[11.4 µM] and ALOX15 inhib -12.7%[11.4 µM].
Screening Cc1ccccc1C(=O)NC(=S)Nc1sc2c(c1C#N)CCC(C)C2 (stereo not drawn) returned ALOX15B inhib 25.1µM*.
Screening CC(C)(C)c1nn(-c2ccccc2)c2[nH]c(=O)c(CNc3ccc4c(c3)OCCO4)cc12 returned ALOX15B inhib -6.0%.
`CC(Oc1ccc(Cl)cc1Cl)C(=O)NC1=NN(c2ccccc2)C(=O)C1` (stereo not drawn) gave ALOX15B inhib 7.94µM*.
C=CCn1c2ccccc2c2nnc(SCCCn3c(=O)[nH]c4ccccc43)nc21 was read as ALOX15B inhib -13.5%, Caspase-7 inhib -5.2%, TSHR ag inconclusive, Caspase-1 inhib -3.1%, HEK293 cAMP cs inconclusive and ALOX15 inhib 15.8µM*.
For CCn1c(C)nc2cc(-c3nnc(-c4c(-c5ccccc5)noc4C)o3)ccc21 the results were ALOX15B inhib 4.2%, Caspase-7 inhib -3.2%, TSHR ag inconclusive, Caspase-1 inhib -2.4%, HEK293 cAMP cs 20µM* and ALOX15 inhib -2.5%.
For O=C(c1cccc(F)c1)N1CCN(c2cccc(C(F)(F)F)c2)CC1 the results were ALOX15B inhib 2.9%, Caspase-7 inhib -1.9%, TSHR ag 24.5%, Caspase-1 inhib -0.8%, HEK293 cAMP cs 14.5% and ALOX15 inhib 1.5%.
`CC(C)c1cccc2nc3c(c([Si](C)(C)C)c12)Cn1c-3cccc1=O` gave ALOX15B inhib -17.2%, Caspase-7 inhib inconclusive, TSHR ag inconclusive and HEK293 cAMP cs 12.6µM*.
`C[C@H](Oc1ccc(Oc2cnc3ccc(Cl)cc3n2)cc1)C(=O)O` gave ALOX15B inhib 5.0%[11.4 µM], Caspase-7 inhib 0.2%[11.5 µM], TSHR ag 1.1%[11.4 µM], Caspase-1 inhib 3.5%[11.5 µM], HEK293 cAMP cs 2.9%[11.4 µM] and ALOX15 inhib inconclusive.
Screening O=C(O)CCC(=O)Nc1ccc(N2CCCCCC2)cc1 returned ALOX15B inhib -1.5%, Caspase-7 inhib -1.4%, TSHR ag -3.6%, Caspase-1 inhib -10.8%, HEK293 cAMP cs 0.9% and ALOX15 inhib -18.3%.
O=c1c(-c2cccs2)nc2cncnc2n1Cc1ccccc1 was read as ALOX15B inhib -7.0%, Caspase-7 inhib inconclusive, TSHR ag 1.9%, HEK293 cAMP cs -4.4% and ALOX15 inhib 7.2%.
`Cc1ccc(-n2ncc(C#N)c2/N=C/N2CCN(C)CC2)cc1` gave ALOX15B inhib -2.1%, Caspase-7 inhib -3.0%, TSHR ag -6.1%, Caspase-1 inhib -0.5%, HEK293 cAMP cs -0.1% and ALOX15 inhib 4.0%.
For CC(=O)OCC(=O)[C@]1(O)C(C)CC2C3CCC4=CC(=O)C=C[C@@]4(C)[C@]3(F)C(O)C[C@@]21C (stereo partly drawn) the results were ALOX15B inhib -3.3%, Caspase-7 inhib 1.8%, Caspase-1 inhib 3.1% and ALOX15 inhib -1.4%.
For O=C(C1CCN(S(=O)(=O)c2ccc3ccccc3c2)CC1)N1CCN(c2ncccn2)CC1 the results were ALOX15B inhib -1.4%, Caspase-7 inhib -5.4%, TSHR ag inconclusive, Caspase-1 inhib -3.3%, HEK293 cAMP cs 25.1µM* and ALOX15 inhib -28.6%.
`CC(C)=C1C2CCC1C1C(=O)N(c3nc(-c4ccc(F)cc4)c(C)s3)C(=O)C21` (stereo not drawn) gave ALOX15B inhib -2.6%.
Cc1noc(C)c1COC(=O)c1cccc(S(=O)(=O)N2CCCCCC2)c1 was read as ALOX15B inhib 0.1%, Caspase-7 inhib -1.1%, TSHR ag inconclusive, Caspase-1 inhib -3.1%, HEK293 cAMP cs 20µM* and ALOX15 inhib 14.6%.
Cc1ccc(OCCn2c(NC(=O)c3ccco3)nc3ccccc32)cc1 was read as ALOX15B inhib 18.7%, Caspase-7 inhib -1.7%, TSHR ag inconclusive, Caspase-1 inhib -2.0%, HEK293 cAMP cs 15.8µM* and ALOX15 inhib 9.4%.
For O=c1c(-c2ccccc2)nc2cncnc2n1-c1ccccc1 the results were ALOX15B inhib -10.1%, Caspase-7 inhib -16.7%, TSHR ag 9.4%, Caspase-1 inhib -11.4%, HEK293 cAMP cs 26.0% and ALOX15 inhib -3.1%.
`c1ccc(-c2cc(N3CCOCC3)nc(-c3ccccc3)n2)cc1` gave ALOX15B inhib 18.0%, Caspase-7 inhib -2.6%, Caspase-1 inhib -2.6%, HEK293 cAMP cs 3.0% and ALOX15 inhib -0.7%.
Cc1ccc(NC(=O)N(Cc2ccc3c(c2)OCO3)Cc2cc3cc4c(cc3[nH]c2=O)OCCO4)cc1 was read as ALOX15B inhib 7.5%, Caspase-7 inhib 0.4%, TSHR ag 2.8%, Caspase-1 inhib -3.2%, HEK293 cAMP cs -0.8% and ALOX15 inhib -7.3%.
Screening CC(=O)C1=C(C)NC(SCC(=O)c2ccc(Cl)cc2)=C(C#N)C1c1ccco1 (stereo not drawn) returned ALOX15B inhib -12.6%, Caspase-7 inhib inconclusive, TSHR ag -22.3%, HEK293 cAMP cs 1.2% and ALOX15 inhib 12.6µM*.
`c1ccc(OCCSc2nnnn2-c2ccccc2)cc1` gave ALOX15B inhib -14.2%, Caspase-7 inhib -7.8%, TSHR ag inconclusive, Caspase-1 inhib -3.5%, HEK293 cAMP cs 25.1µM* and ALOX15 inhib -5.8%.
Cc1cccc(OCCCC(=O)NCc2ccco2)c1 was read as ALOX15B inhib 4.4%.
Screening CCOC(=O)C1CCCN(c2ncnc3c2oc2ccccc23)C1 (stereo not drawn) returned ALOX15B inhib 0.1%, Caspase-7 inhib 0.6%, TSHR ag inconclusive, Caspase-1 inhib -0.9%, HEK293 cAMP cs inconclusive and ALOX15 inhib -0.8%.
COC(=O)[C@@]1(Cc2ccc(OC)cc2)[C@H]2c3cc(C(=O)N4CCCC4)n(Cc4cc(C)n(C)n4)c3C[C@H]2CN1C(=O)c1ccccc1 was read as ALOX15B inhib -2.3%, Caspase-7 inhib -2.3%, TSHR ag inconclusive, Caspase-1 inhib -5.7% and HEK293 cAMP cs 12.6µM*.
For Cc1ccc(C2C(C#N)=C(N)Oc3cc4c(cc32)OCO4)cc1 (stereo not drawn) the results were ALOX15B inhib -8.2%, Caspase-7 inhib -18.6%, Caspase-1 inhib inconclusive, HEK293 cAMP cs 24.4% and ALOX15 inhib inconclusive.
